Our source for the outcome values is PubChem BioAssay (Tox21).

Molecules are shown by their SMILES. Records with an inconclusive call do not appear. Activity calls are given as the source filed them. The call rests on the fitted dose curve.

Peroxisome proliferator-activated receptor delta (Homo sapiens), sequence (Q03181 whole entry, looked up): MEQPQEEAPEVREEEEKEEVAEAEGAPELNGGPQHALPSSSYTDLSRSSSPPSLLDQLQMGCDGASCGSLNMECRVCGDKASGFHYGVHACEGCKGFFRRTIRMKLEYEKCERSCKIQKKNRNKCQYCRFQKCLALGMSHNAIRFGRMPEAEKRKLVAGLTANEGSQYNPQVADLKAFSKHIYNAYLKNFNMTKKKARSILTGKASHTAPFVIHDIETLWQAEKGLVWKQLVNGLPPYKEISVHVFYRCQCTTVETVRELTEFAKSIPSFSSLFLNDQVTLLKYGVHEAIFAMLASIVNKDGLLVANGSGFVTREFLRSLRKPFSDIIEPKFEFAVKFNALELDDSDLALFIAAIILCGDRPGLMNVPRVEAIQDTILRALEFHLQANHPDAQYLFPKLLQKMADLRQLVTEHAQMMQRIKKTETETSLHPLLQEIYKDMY

The target of this test is Peroxisome proliferator-activated receptor delta (Homo sapiens) (UniProt Q03181). The experiment in a line: qHTS assay to identify small molecule agonists of the peroxisome proliferator-activated receptor delta (PPARd) signaling pathway (AID 743212). Conditions: HEK293H PPARd-UAS-bla, beta-lactamase FRET ratio, 17 h; series mostly up to 62.6 µM. An excerpt:
U.S. Tox21 Program National Center for Advancing Translational Sciences [NCATS] NIH Chemical Genomics Center [NCGC] U.S. Environmental Protection Agency [EPA] National Institutes of Environmental Health Sciences [NIEHS] National Toxicology Program [NTP] U.S. Food and Drug Administration [FDA] Tox21 Assay Overview: The peroxisome proliferator-activated receptors (PPARs) are lipid-activated transcription factors of the nuclear receptor superfamily with three distinct subtypes namely PPAR alpha, PPAR delta (PPARd) and PPAR gamma. All these subtypes heterodimerizes with Retinoid X receptor (RXR) and have different physiological functions. […] To identify the compounds that activate PPAR-delta signaling, GeneBLAzer PPAR delta UAS-bla HEK293H cell line (Invitrogen, Carlsbad, CA, USA) containing a beta-lactamase reporter gene under the control of an Upstream Activator Sequence (UAS) was used to screen the Tox21 compound library.
Tox21 Assay Protocol Summary: PPARd-bla cells were dispensed at 3000 cells/6uL/well in 1536-well black wall/clear bottom plates using a Multidrop Combi (Thermo Fisher Scientific, Waltham, MA) dispenser. After the assay plates were incubated at 37 C and 5% CO2 for 5 h, 23 nL of compounds dissolved in DMSO, positive controls or DMSO only was transferred to the assay plate by a Pintool station (Kalypsys, San Diego, CA). The assay plates were incubated at 37C for 17 h. After 1 uL of LiveBLAzerTM B/G FRET substrate was added using a Bioraptr Flying Reagent Dispenser (FRD) workstation (Beckman Coulter, Indianapolis, IN, USA), the plates were incubated at room temperature for 2 h, and fluorescence intensity was measured by an Envision plate reader (PerkinElmer, Shelton, CT).
As for `O=C1C(CCS(=O)c2ccccc2)C(=O)N(c2ccccc2)N1c1ccccc1` (stereo not given), the outcome was inactive.

Consider `COc1cc(CCC(C)=O)ccc1O`, for which the result was inactive.

Take `NC(N)=NS(=O)(=O)c1ccc(N)cc1`: the result was inactive.

In the case of `Cc1ccccc1Br`, the outcome was inactive.

Turning to `CCCCCCCCC=O`, the result was inactive.

Consider `CCCc1ccc(N)cc1`, for which the outcome was inactive.

For the molecule `CCN1CCCC(OC(=O)C(c2ccccc2)c2ccccc2)C1` (stereo not given), the outcome was inactive.

For `[O-][N+](=Nc1ccccc1)c1ccccc1`, the outcome was inactive.

Consider `CCO[Si](C)(OCC)OCC`, for which the result was inactive.

`CCOC(=O)Nc1ccc2c(c1)N(C(=O)CCN1CCOCC1)c1ccccc1S2`: the result was inactive.

With `O=C(O)c1ccc[n+]([O-])c1`, the result was inactive.

On to `CCC(=O)c1cccc(Cl)c1`, for which the result was inactive.

Regarding `C=CCOCC(O)CS(=O)(=O)O` (stereo not given), the result was inactive.

With `CC(C)COC(=O)C(C)C`, the outcome was inactive.

With `CCC(C(=O)NC(N)=O)c1ccccc1` (stereo not given), the result was inactive.

Turning to `N[C@@H](CS)C(=O)O`, the result was inactive.

For `NS(=O)(=O)c1cc(C2(O)NC(=O)c3ccccc32)ccc1Cl` (stereo not given), the result was inactive.

For `CCN(CC)C(=O)c1ccc(O)c(OC)c1`, the outcome was inactive.

For the molecule `CCCCCCCCN(C)CCCCCCCC`, the outcome was inactive.

Consider `COc1nc(C)nc(N)n1`, for which the outcome was inactive.

Turning to `O=C(O)/C=C/c1ccc(Cn2ccnc2)cc1`, the outcome was inactive.

For `CCCCCCOC(=O)CC(CC(=O)OCCCCCC)(OC(=O)CCC)C(=O)OCCCCCC`, the result was inactive.

On to `NC(=O)CCCCC1CCSS1` (stereo not given), for which the result was inactive.

`CCCCCCC(=O)OCC`: the result was inactive.

For the molecule `Nc1ncnc2c1ncn2Cc1c(F)cccc1Cl`, the outcome was inactive.

`Cc1c(C)n(CCN(C)C)c2ccc(C(=O)OCCN(C)C)cc12`: the outcome was inactive.

For the molecule `O=[N+]([O-])c1ccc(Oc2ccc([N+](=O)[O-])cc2)cc1`, the result was inactive.

On to `CC(C=O)Cc1ccc(C(C)C)cc1` (stereo not given), for which the outcome was inactive.

As for `CCC(=O)Nc1cccc(N)c1`, the result was inactive.

For the molecule `COC(C(=O)O)c1ccccc1` (stereo not given), the result was inactive.

As for `CN(C)CCOC(c1ccc(Cl)cc1)c1ccccn1` (stereo not given), the result was inactive.

Regarding `Cc1ccccc1C(=O)O`, the outcome was inactive.

Regarding `CCCCOCC(C)OCC(C)O` (stereo not given), the result was inactive.

On to `Nc1ccc2cc(S(=O)(=O)O)ccc2c1`, for which the result was inactive.

`OCc1ccccn1`: the result was inactive.

Turning to `CSc1ccc(C=O)cc1`, the outcome was inactive.

For the molecule `CCO[Si](CCCN=C=O)(OCC)OCC`, the result was inactive.

Regarding `CC1(C)SC(C)(C)SC(C)(C)S1`, the outcome was inactive.

For the molecule `CC(=O)NC(Cc1ccccc1)C(=O)O` (stereo not given), the outcome was inactive.

Turning to `NC(=O)Nc1nc2ccccc2[nH]1`, the result was inactive.
